# According to PubChem BioAssay (NCI):
# Compounds without any hit were thinned out: in the full panel of roughly 83,000, 20% have a hit.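 Interpretation: 100, growth as untreated; towards 0, rising growth inhibition; 0, no net growth; 0 to -100, cell death. Compounds scoring below 10 were considered active.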 The source made the active and inactive calls.
# Tested on: HL-60(TB) leukemia
# Assay: NCI-60 one-dose screen, 48 h (100 = growth as untreated, 0 = no growth, -100 = all killed)
# Details: 10 µM unless noted
row,SMILES,growth
1,COc1cc(CCN=Cc2ccccc2O)c([N+](=O)[O-])cc1OC,101% (inactive)
2,N#C/C(=C1\SC(=O)CN1c1ccccc1)c1nc2ccccc2s1,92.8% (inactive)
3,CCOC(=O)c1c2c(c(C)n1Cc1ccc(OC)cc1)-c1nc(N)ncc1CC2,68.8% (inactive)
4,CCC(CCCN1C(=O)c2ccccc2C1=O)Nc1cc(OC)cc2cccnc12 (stereo not given),86.1% (inactive)
5,COc1ccc(CNc2c3ccccc3nc3ccc(OC)cc23)cc1,-20.7% (active)
6,CC1(C)N=C(N)N=C(N)N1c1cccc(/C=C/C=C/c2cccc([N+](=O)[O-])c2)c1,12% (inactive)
7,Oc1ccc(Nc2nccc(-c3ccc4ccccc4c3)n2)cc1,7.93% (active)
8,CN(C)CCOc1cccc(-c2nc3sccn3c2-c2ccnc(S(C)(=O)=O)n2)c1,104% (inactive)
9,C=C(C)[C@@H]1CC[C@]2(C(=O)NCCNCCNCCN)CC[C@]3(C)[C@H](CC[C@@H]4[C@@]5(C)CC[C@H](O)C(C)(C)[C@@H]5CC[C@]43C)[C@@H]12,-24% [100 µM] (active)
10,Cc1cc(C(N)=O)cc(C)c1C(=O)OCCCl,106% (inactive)
11,CCCC1(c2ccccc2)NC(=O)NC1=O (stereo not given),144% (inactive)
12,CC(=O)[C@@H]1CC[C@]2(C(N)=O)CC[C@]3(C)[C@H](CC[C@@H]4[C@@]5(C)CCCNC(C)(C)[C@@H]5CC[C@]43C)[C@@H]12,91% (inactive)
13,O=C(/C=C/c1ccc(F)cc1)N1CCN(C(=O)/C=C/c2ccc(C(F)(F)F)cc2)CC1,97% (inactive)
14,CCCCCCCCN(CCCCCCCC)CC(O)c1cc(-c2ccccc2)nc2ccc(OC)cc12 (stereo not given),-28.4% (active)
15,O=C1CN(c2ccccc2)C(=O)C1C(=O)Nc1ccc(Cl)c(Cl)c1 (stereo not given),7.75% [100 µM] (active)
16,CC[N+]1(CC)CC[N+]2(CCCC(C)CC2)CC1 (stereo not given),101% (inactive)
17,C=C1C(=O)O[C@H]2[C@H]1CC/C(COC(=O)c1cc3ccccc3s1)=C\CC[C@@]1(C)O[C@@H]21,-33.8% (active)
18,COc1cccc(C(=O)O)c1OC,106% (inactive)
19,COc1ccc(/C(C)=C(\c2ccc(Cl)cc2)c2ccc(OCCN3CCCC3)cc2)cc1,37.9% (inactive)
20,CCOc1ccc2c(c1)CC[C@@H]1[C@@H]2CC[C@]2(C)[C@@H](O)[C@@H](O)C[C@@H]12,97% (inactive)

row,SMILES,growth
1,COc1ccc(-c2nc(SCC(C)C)nc(Nc3ccc(C)cc3)c2C#N)cc1,92.3% (inactive)
2,CCN(CC)CCCC(C)Nc1ccc2cc(OC)ccc2n1 (stereo not given),126% (inactive)
3,Nc1ncnc(Nc2ccc(C(F)(F)F)cc2)n1,89.2% (inactive)
4,CC1=NN(c2ccc(S(=O)(=O)O)cc2Cl)C(=O)C1,143% (inactive)
5,N=C(N)c1ccc(OCCCCCCCCCCOc2ccc(C(=N)N)cc2)cc1,-70.1% (active)
6,CC1=Nc2cnc(Nc3ccc(N4CCCCC4)cc3)nc2Nc2ccccc21,28.1% (inactive)
7,O=C1CCC(c2c(O)cc(O)c3c(=O)c(O)c(-c4ccc(O)c(O)c4)oc23)N1 (stereo not given),87% (inactive)
8,CNc1ccccc1C(=O)N/N=C/C=C/c1ccccc1,-32.6% (active)
9,Cc1c(Cl)cccc1NS(=O)(=O)c1ccccc1,113% (inactive)
10,C=C1c2nc3ccccc3n2C=C(c2ccc(Cl)cc2)N1Cc1ccccc1,60.1% (inactive)
11,CNC(=O)c1cc(Oc2ccc3nc(NC(=O)Nc4cc(C(F)(F)F)cc(C(F)(F)F)c4)sc3c2)ccn1,-39.8% (active)
12,COc1cc(Nc2ncc3c(n2)-c2ccc(Cl)cc2C(c2c(F)cccc2OC)=NC3)ccc1C(=O)O,45.4% (inactive)
13,Nc1ccc(Cl)c(S(=O)(=O)O)c1,90.5% (inactive)
14,CCCCCCCCCCCC[N+](C)(C)Cc1ccccc1,-52.6% (active)
15,C=C1C(=O)O[C@H]2[C@H]1CC/C(COC(=O)n1ccnc1)=C\CC[C@@]1(C)O[C@@H]21,64.3% (inactive)
16,COc1cc(-c2ccc(N=Nc3c(O)c(C(=O)Nc4ccccc4OC)cc4ccccc34)c(OC)c2)ccc1N=Nc1c(O)c(C(=O)Nc2ccccc2OC)cc2ccccc12,79.2% (inactive)
17,CCS(=O)(=O)OCCCl,86.7% (inactive)
18,CCOc1ccc(Br)cc1/C=C(\C#N)c1ccc([N+](=O)[O-])cc1,91.6% (inactive)
19,COC(=O)/C(=C\c1c(C)[nH]c2ccccc12)S(=O)(=O)c1ccccc1,-27.3% (active)
20,COc1ccc2c(c1)c(CC(=O)[Se]C)c(C)n2C(=O)c1ccc(Cl)cc1,-38.9% (active)
